HSF1 activator: increases HSF-1 driven luciferase reporter signal. NIH3T3-HGL HSF-1 luciferase reporter, MG132, 8 h; 100% = twice DMSO control signal. actives 1.7% (n = 300,000). activation, % at 9 µM;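 active = mean replicate activation of at least 50% with a set share of replicates each reaching 50%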;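 note: 0% = median of the neutral control wells and 100% = twice that signal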
TWEAK Fn14 block: inhibitors of TWEAK-Fn14 interaction signaling | TWEAK-stimulated Fn14 reporter cells, luciferase luminescence, 8 h | inhibition, % at 10 µM | actives 2% (n = 360,000) | AID 1159606; in the data active = inhibition above about 50%
HSF1 inh: HSF1 inhibition | NIH3T3-HGL HSE-luciferase, MG132-induced, luminescence 8 h; stronger effect = lower value | activity change, negative = inhibition, % at 7.5 µM (by protocol) | actives 0.77% (n = 300,000) | AID 2098;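 active = more than half of replicate wells show activity change below -50%, luminescence cut by over half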;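 note: luciferase reports HSF-1 transcriptional activity via heat shock element; 0% = median of DMSO wells and -100% = zero luminescence signal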
LGR2 inh: blocks bursicon-induced cAMP signaling via Drosophila LGR2. HEK293 LGR2, CRE-luciferase, bursicon-stimulated, 4 h. inhibition, % at 9.99 µM. actives 0.35% (n = 380,000). AID 720647;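 active = drop in luminescence signal, shown as inhibition above about 50% in the replicate tests, limit read from the data, passing the limit was not always enough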;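 note: agonist challenge used bursicon conditioned medium at about half maximal strength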
LMP1 NFkB inh: reduces LMP1-driven NF-kappaB luciferase signal. LMP1-induced NF-kappaB luciferase reporter cells, luminescence. inhibition, % at 12.5 µM. actives 0.69% (n = 350,000); in the data active = inhibition above about 41%;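 note: 0% = neutral control wells and 100% = reference inhibitor control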
TROY NFkB inh: inhibitors of TROY-dependent NF-kB signaling; Q293 LMP1-TROYcd NF-kB luciferase reporter, 4 h; inhibition, % at 10 µM; actives 0.98% (n = 360,000); AID 1347056;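 active = compounds whose plate-normalised and pattern-corrected inhibition of the luciferase reporter signal at the single screening dose is 50% or more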
* = called active by the depositor; nt = not tested or not shown. Shown are actives, neighbours in structure and some others; about 3.6% of the full set was active somewhere.

SMILES | HSF1 activator | TWEAK Fn14 block | HSF1 inh | LGR2 inh | LMP1 NFkB inh | TROY NFkB inh
C[C@H](O)C#Cc1cnc2c(c1)C(=O)N([C@@H](C)CO)C[C@H](C)[C@@H](CN(C)Cc1ccc(-c3ccccc3)cc1)O2 | nt | nt | nt | -2.7 | nt | nt
OCC1(Cc2cccc(C(F)(F)F)c2)CCN(Cc2cc3ccccc3o2)CC1 | 89.1* | 20.4 | 43.4 | 14.8 | -27.1 | 21.7
Cc1ccc(S(=O)(=O)N2CCN(c3ccnc4cc(Cl)ccc34)CC2)cc1C | 18.7 | 9.6 | 9.5 | -1.6 | 9.7 | 25.2
COc1ccc(C2=NN(C(=O)c3ccco3)C(c3ccco3)C2)cc1OC (stereo unspecified) | 62.2* | -9.3 | 31.5 | -6.5 | 19.2 | 20.3
N#C/C(=N\Nc1ccccc1)C(N)=S | -4.8 | 30.5 | -1.2 | 25.7 | 22.4 | 30.8
COc1cccc(S(=O)(=O)N2C[C@H](O)COC[C@@H]3O[C@H](CC(=O)N4CCOCC4)CC[C@H]32)c1 | nt | nt | nt | 0.6 | nt | nt
CN1[C@@H]2c3cccc(=O)n3C[C@@H]2[C@@H](CO)[C@@H]1C(=O)NCCc1ccccc1 | nt | nt | nt | -2.3 | nt | nt
C[C@@H]1CCCCO[C@@H](CN(C)C(=O)c2ccccc2)[C@@H](C)CN([C@@H](C)CO)C(=O)c2cc(NS(=O)(=O)c3cccs3)ccc2O1 | nt | nt | nt | -24.8 | nt | nt
O=[N+]([O-])c1ccc(O)c(/C=N/Nc2ncnc3c2cnn3-c2ccccc2)c1 | -25.1 | 39.6 | -23.8 | -8.9 | 46.6* | 6.7
Cc1ccc(Nc2nc(Cl)nc(NC(C)(C)C)n2)cc1 | 30.6 | -11.6 | 13.6 | -42.2 | -32.4 | -36.2
CCCc1cc(-c2[nH]ncc2-c2ccc3c(c2)OCCCO3)c(O)cc1O | 0.7 | 48.1 | 7.0 | nt | -4.9 | 44.0
CCCOC(=O)c1ccc(Oc2cn[nH]c2-c2ccc(O)cc2O)cc1 | 51.9* | -1.6 | 13.5 | 7.2 | -4.3 | 50.1*
Cc1ccc(S(=O)(=O)N2CCN(C(=O)c3c(-c4ccccc4)noc3C)CC2)c(C)c1 | -79.4 | -15.9 | -75.8* | 5.9 | -14.3 | -3.2
CCCCCCCn1c2c(c(=N)c3ccccc31)CCC2 | 5.7 | 56.2* | -10.5 | 27.2 | 21.3 | 46.3
Cc1noc(C)c1NC(=O)N(C)C[C@@H]1Oc2c(cccc2N(C)C)C(=O)N([C@@H](C)CO)C[C@H]1C | nt | nt | nt | -9.6 | nt | nt
CN1C(=O)/C(=C/c2coc3ccc(O)cc3c2=O)SC1=S | 11.6 | -28.3 | 9.2 | -4.1 | -7.4 | -41.9
CCOc1ccc2nc(Cl)c(C3CC(c4ccco4)=NN3S(C)(=O)=O)cc2c1 (stereo unspecified) | 9.4 | -16.0 | 7.4 | 11.2 | -4.5 | 57.2*
N#Cc1ccc(-c2ccc([C@@H]3[C@H](CO)N4CCCCN(S(=O)(=O)c5ccccc5)C[C@@H]34)cc2)cc1 | nt | nt | nt | -11.1 | nt | nt
Cn1c(=O)c2c(nc(NCCNC(=O)c3ccco3)n2Cc2ccccc2)n(C)c1=O | 10.2 | 98.4* | -3.9 | 12.0 | 1.9 | -14.1
O=C(C[C@@H]1C=C[C@@H](NC(=O)c2cccc(F)c2)[C@@H](CO)O1)NCc1ccccc1 | nt | nt | nt | 6.7 | nt | nt
COc1cccc(N2C(=O)N(c3ccccc3)C3CS(=O)(=O)CC32)c1 (stereo unspecified) | -87.8 | -0.5 | -83.8* | nt | -2.3 | -9.8
O=C(NC(=C(Cl)Cl)S(=O)(=O)c1ccc(Cl)cc1)c1ccccc1 | 67.0* | 96.1* | 56.6 | 27.4 | -146.2 | 12.6
C[C@@H]1CN([C@H](C)CO)C(=O)Cc2cc(NC(=O)NC3CCCCC3)ccc2O[C@@H]1CN(C)Cc1ccc2c(c1)OCO2 | nt | nt | nt | 3.0 | nt | nt
CN1c2ccc(C#Cc3cccnc3)cc2[C@H]2[C@H](CCN2S(=O)(=O)c2cccc(F)c2)[C@H]1CO | nt | nt | nt | 5.7 | nt | nt
C(=N\NC1=Nc2cccc3cccc1c23)/c1ccccn1 | -72.6 | 62.8* | -71.3* | -91.0 | -15.5 | 18.9
SMILES | HSF1 activator | TWEAK Fn14 block | HSF1 inh | LGR2 inh | LMP1 NFkB inh | TROY NFkB inh
COCC(=O)N1CC2(CCN(Cc3nccs3)CC2)c2c(n(C)c3cc(OC)ccc23)[C@@H]1CO | nt | nt | nt | 0.2 | nt | nt
O=C(CCn1cccn1)Nc1ccc2c(c1)OCCO2 | -37.5 | 78.3* | -30.5 | 13.6 | 5.8 | 61.5*
CC(C)NC(=O)N1[C@H](C#N)[C@@H](c2ccc(C#CC3CC3)cc2)[C@@H]1CO | nt | nt | nt | 9.8 | nt | nt
COc1cc([N+](=O)[O-])cc(/C=N/NC(=O)c2ccc(C)nc2)c1O | -12.9 | 10.3 | -16.9 | -11.9 | 2.8 | -7.7
COc1ccc2nc(SCc3ccccc3C)nc(C)c2c1 | 54.9* | -15.4 | 24.3 | -60.5 | -9.8 | -58.3
O=S(=O)(c1ccc(Cl)s1)N1CCCc2cccc(O)c21 | 116.0* | 0.5 | 69.7 | nt | -28.3 | -46.6
O=C(Nc1nc(-c2ccc(Cl)s2)cs1)c1ccco1 | 66.8* | -1.1 | 32.1 | -106.7 | -41.1 | -35.3
O=C(/C=C/Nc1cccc([N+](=O)[O-])c1)c1cccs1 | -8.7 | 21.8 | -5.3 | nt | -49.8 | -30.0
C[C@H](CO)N1C[C@H](C)[C@@H](CN(C)S(=O)(=O)c2ccccc2)OCCCC[C@H](C)Oc2ccc(NS(C)(=O)=O)cc2C1=O | nt | nt | nt | -8.4 | nt | nt
CCOC(=O)CC/C(C)=N\N=C1\SC(CC(=O)O)C(=O)N1c1ccccc1 (stereo unspecified) | 7.0 | -9.6 | 4.4 | -8.9 | 44.1* | -4.2
C[C@H](CO)N1C[C@H](C)[C@H](CN(C)Cc2ccc(C(F)(F)F)cc2)OCCCC[C@H](C)Oc2ccc(NS(=O)(=O)c3ccccc3)cc2C1=O | nt | nt | nt | 17.2 | nt | nt
COc1ccc(-c2nc3scc(-c4ccccc4)n3n2)cc1 | 121.4* | 25.9 | 62.2 | nt | -6.7 | -30.4
O=C(N/N=C/C(Cl)=C\c1ccccc1)c1cnccn1 | 41.1 | -3.1 | 3.2 | nt | -5.4 | -52.4
Cc1ccc2c(c1)COc1c3ccc(C(=O)N[C@@H](CO)C(C)C)cc3nn1-2 | 36.5 | -2.5 | 16.1 | -68.0 | -23.4 | -79.3
O=C(Nc1ccccc1N1CCCC1)C1CCN(S(=O)(=O)c2ccccc2C(F)(F)F)CC1 | 23.0 | -6.2 | 5.6 | 12.8 | -9.9 | -14.1
COc1ccccc1C(=O)NC(=O)CSc1nnc(SC)s1 | -14.9 | 5.6 | -3.5 | -10.3 | 2.0 | -11.2
COc1ccc(-c2[nH]c(-c3ccc4c(c3)OCO4)nc2-c2ccccc2)cc1 | -22.6 | 30.7 | -21.2 | nt | 5.8 | 60.3*
CN1CCN(C(=O)C[C@@H]2C[C@H]3c4cc(NC(=O)C5CCC5)ccc4O[C@H]3[C@H](CO)O2)CC1 | nt | nt | nt | 1.6 | nt | nt
COc1ccc(-c2nc3ccccc3s2)cc1O | 43.0 | 98.8* | 18.8 | nt | 37.3 | 68.0*
c1ccc(Cc2cc(-c3ccccc3)on2)cc1 | 70.7* | -21.6 | 23.5 | nt | -27.7 | -55.9
CCCc1[nH]nc2c1C(c1cc(OC)ccc1F)C(C#N)=C(N)O2 (stereo unspecified) | 74.1* | -5.7 | 29.8 | -1.2 | 7.9 | 28.6
Cc1cc(C)cc(N(C(=O)c2snc(C(N)=O)c2N)C(C(=O)NCC2CCCO2)c2cccs2)c1 (stereo unspecified) | -4.0 | 8.5 | 3.6 | -40.4 | -9.4 | -75.9
COc1ccc(S(=O)(=O)N(C)C[C@@H]2OCCCC[C@H](C)Oc3ccc(NC(=O)Nc4cccc5ccccc45)cc3C(=O)N([C@H](C)CO)C[C@H]2C)cc1 | nt | nt | nt | -0.4 | nt | nt
